# Results: PubChem BioAssay AID602440 (Sanford-Burnham Center for Chemical Genomics, 2012)
# About 2,300 (0.64%) of roughly 360,000 compounds were called active. This is one part of a sample in which actives are shown more often than they occur. A number with no mark means an inactive call. Rule as the data show it: active = inhibition mostly above about 40% (no sharp cut-off); inactive = mostly below about 27%.
# Biological target: Sentrin-specific protease 8 (Homo sapiens) (UniProt Q96LD8)
# Assay: human SENP8 protease inhibitors, primary screen, biochemical, fluorescence, Nedd8 protein substrate, uHTS (AID 602440)
# Conditions: recombinant SENP8, Nedd8 substrate fluorescence; at 20 µM; hits give high values
# Chain of Sentrin-specific protease 8 (Homo sapiens) (Q96LD8 whole entry, looked up): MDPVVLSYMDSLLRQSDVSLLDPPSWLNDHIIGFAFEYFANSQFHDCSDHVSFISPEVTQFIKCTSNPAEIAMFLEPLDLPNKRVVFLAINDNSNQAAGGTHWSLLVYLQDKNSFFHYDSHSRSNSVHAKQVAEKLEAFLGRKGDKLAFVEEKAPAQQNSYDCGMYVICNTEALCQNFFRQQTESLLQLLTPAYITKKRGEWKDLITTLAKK
row,SMILES,inhibition
1,COC1C(O)C(C)OC(OC2CCC3(C=O)C(CCC4C3CCC3(C)C(C5=CC(=O)OC5)CCC43O)C2)C1O (stereo not given),66.8% (active)
2,CCC(C)(O)C(=O)OC1C(=O)OC2CC3C(C)=CC(=O)C(O)C3(C)C3C4(O)OCC23C1C(C)C4O (stereo not given),15.7%
3,CN(c1ccccc1)c1ccc([N+](=O)[O-])c2nonc12,44.1% (active)
4,O=C(O)CCn1cc(C=C2C(=O)NC(=S)NC2=O)c(-c2cccc(Br)c2)n1,2.3%
5,c1cc2c(cc1C1OCC3C(c4ccc5c(c4)OCO5)OCC13)OCO2 (stereo not given),62.3% (active)
6,CCOP(=O)(OCC)C(NC(=O)c1ccc(OC)cc1)C(Cl)(Cl)Cl (stereo not given),4.3%
7,O=C1NC(=O)N(c2ccccc2)C(=O)/C1=C/c1ccc([N+](=O)[O-])s1,64.6% (active)
8,CCOCCc1c(O)[nH]c(=S)[nH]c1=O,21.8%
9,N[C@@H](Cc1c[nH]c2ccccc12)c1nnc(SCc2c(F)cccc2Cl)o1,18%
10,C[C@]12CCCCC1=CC(=O)C1C2CC[C@@]2(C)C1C[C@@H](F)[C@@H]2O (stereo not given in full),-0.8%
11,COc1ccc(C(=O)CC2C(=O)N(C)C(=O)N(C)C2=O)cc1,42.5% (active)
12,CCN(CC)CCOC(=O)c1cc2cc(COC)ccc2o1,15.2%
13,c1ccc(N2Cc3ccccc3-n3nncc3C2)nc1,14.6%
14,CNC(=O)N(C)c1nnc(C(C)(C)C)s1,17.7%
15,CC(C)CN1CCN(Cc2ccccc2C(F)(F)F)CC1CCO (stereo not given),-4%
16,COc1ccc(C(=O)C2CN(C)CC2C(=O)c2ccc(OC)cc2)cc1 (stereo not given),14.3%
17,C[N+]12CN3CN(CN(C3)C1)C2,12.2%
18,O=C1/C(=C\c2ccc3c(c2)OCO3)N2CCC1CC2,13.7%
19,CC(C(=O)Nc1ccc(Cl)cc1Cl)N1CC=C(c2ccccc2)CC1 (stereo not given),26.7%
20,CC(Cc1ccccc1)NCCC(c1ccccc1)c1ccccc1 (stereo not given),8.1%
21,O=c1[nH]c(=O)n(CCc2ccccc2)c(O)c1/C=N/N1CCOCC1,11.3%
22,COc1ccccc1N=Nc1c(O)[nH]c(=S)[nH]c1=O,49% (active)
23,C[C@]12CC[C@H](O)C[C@H]1CC[C@@H]1C2CC[C@]2(C)[C@@H](C3=CC(=O)OC3)[C@@H](O)C[C@]12O (stereo not given in full),15.3%

row,SMILES,inhibition
1,CC(=O)Nc1ccc(C(=O)C(Cc2ccccc2)N(C)C)cc1 (stereo not given),-0.4%
2,COC(=O)C1=C(c2ccc(F)cc2OCc2ccccc2)C[C@@H]2CC[C@H]1N2C(=O)NCc1ccc(OC)c(OC)c1,14.1%
3,O=c1c2ccccc2nc(/C=C/c2ccco2)n1-c1ccccc1O,-36.8%
4,Cc1ccc(Cn2c(C)c3cnn(CC(=O)N4CCC5(CC4)OCCO5)c(=O)c3c2C)cc1,-29%
5,COc1ccc2c(c1)[C@]13CCCCC1C(C2)N(C)CC3 (stereo not given in full),2%
6,O=C1N=c2ccccc2=C/C1=C\c1c(O)[nH]c(=S)[nH]c1=O,-52.5%
7,CCN(CC)c1ccc([N+](=O)[O-])c2cccnc12,36.3%
8,CC(Cc1ccccc1)NC=O (stereo not given),50.7% (active)
9,CCOC(=O)[C@]12Cc3ccccc3[C@H]1N(C1CCCCC1)C(=O)c1cc(OC)ccc12,-7.7%
10,CC(=O)OC1C2(CC3N4C(=O)C5(CO)SSC4(CC31O)C(=O)N5C)OC(C)C(C)(C)C2=O (stereo not given),-4.6%
11,CCCCCCCCCCCCn1ccc(=N)cc1,26.2%
12,CCOC(=O)CNC(=O)N1Cc2cc(N3CCCCC3)ccc2-n2nncc2C1,-24.7%
13,CNP1(NC)=Nc2nn(-c3ccccc3)c(N)c2C(c2ccccc2)=N1,21.7%
14,COC(=O)C1=C(c2cc3ccccc3o2)C[C@@H]2CC[C@H]1N2C(=O)NC1CCCCC1,11.5%
15,CC1=C2C(=O)C3C(CC=C4CC(OC5OC(O)C(O)C(O)C5CO)CCC43C)C2CCC12OC1CC(C)CNC1C2C (stereo not given),41.4% (active)
16,c1cc2c(cc1[C@H]1OC[C@H]3[C@@H]1CO[C@@H]3c1ccc3c(c1)OCO3)OCO2,12.2%
17,CCOC(=O)CC(SP1(=S)OCC2(CCCCO2)C(C2CCCCO2)O1)C(=O)OCC (stereo not given),2.3%
18,C=Cn1ccnc1P(=S)(c1cc(N(CC)CC)ns1)c1nccn1C=C,1.5%
19,CN(C)C(=O)Oc1ccc2c(c1)O/C(=C\c1ccccc1)C2=O,-9.7%
20,O=C(O)C1CSC(c2cccnc2)N1 (stereo not given),6.7%
21,CC(=CCOc1ccc2ccc(=O)oc2c1)C1=CC(=O)C(C)(C)O1,-260%
22,C=CC12CN(C)[C@@H]3C4CO[C@H](C[C@H]41)[C@]1(C(=O)Nc4ccccc41)[C@@H]32 (stereo not given in full),40.4% (active)
